For orientation: AC50 means the midpoint of the concentration-response curve, whichever way the signal moves.

Molecules are shown by their SMILES. Results filed as inconclusive are left out. Active and inactive are the calls of the source. Rule for the calls, unless noted: active = hit-call score of the fitted dose curve at least 0.9, where 1 is the maximum; inactive = score below 0.9.

In PubChem BioAssay (EPA / NIEHS) one finds outcome and AC50 data, which are given here for six compounds.

Assay [1] concerns the target CCAAT/enhancer-binding protein beta (Homo sapiens) (UniProt P17676). In words: ATG_C_EBP_CIS: Attagene CIS-FACTORIAL HepG2 Assay for human CCAAT/Enhancer Binding Protein (C/EBP) beta (AID 2282927). The settings on record: HepG2 Attagene cis-factorial transcription factor reporter; actives raise or lower the signal. An outline of the steps: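 Following a 24 h incubation with test chemical, transfected HepG2 cells yielded RNA whose reporter transcripts were quantified by RT-PCR and fluorescent capillary electrophoresis, with DMSO serving as baseline for bidirectional fitting.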

A short description of assay [2]: ATG_CMV_CIS: Attagene CIS-FACTORIAL HepG2 Assay for human CMV (Internal Marker) (AID 2282928).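 Note: endpoint acts as a background internal control marker rather than a target.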 The settings on record: HepG2 CMV promoter reporter, transcription factor profiling; actives raise or lower the signal. The gist of the method:
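Reporter transcripts from transfected HepG2 cells are isolated after 24 h of chemical dosing, reverse-transcribed and amplified. Fragments labeled with 6-FAM are cut with HpaI and quantified by capillary electrophoresis; DMSO defines baseline.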

The nature of assay [3]: ATG_AP_2_CIS: Attagene CIS-FACTORIAL HepG2 Assay for human Activator Protein 2 (AP-2) (AID 2282932). The settings on record: HepG2 AP-2 cis-reporter, Attagene transcription factor profiling; actives raise or lower the signal. The gist of the method:
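Assay in transfected HepG2 with promoter-regulated reporters, 24 h incubation after dosing. Signal is reporter mRNA fluorescence (RT-PCR, capillary electrophoresis), analysed for both increases and decreases relative to DMSO controls.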

The nature of assay [4]: ATG_BRE_CIS: Attagene CIS-FACTORIAL HepG2 Assay for human Bone Morphogenetic Protein (BMP) Response Element (BRE) (AID 2282933). The settings on record: HepG2 BMP response element reporter, Attagene transcription factor profiling; actives raise or lower the signal. An outline of the steps: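 Endogenous transcription factor activity read in transiently transfected HepG2 cells after 24 h chemical exposure. Bidirectional curve fitting against DMSO; readout is reporter transcript level by RT-PCR with capillary electrophoresis of labelled products.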

The target of assay [5] is Transcription factor E2F1 (Homo sapiens) (UniProt Q01094). In words: ATG_E2F_CIS: Attagene CIS-FACTORIAL HepG2 Assay for human E2F Transcription Factor 1 (AID 2282935). The settings on record: HepG2 Attagene cis-reporter, E2F reporter RNA transcripts; actives raise or lower the signal. The gist of the method:
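In this cis-factorial format, endogenous factor activity drives transfected reporters in HepG2; transcripts collected at 24 h are quantified by fluorescence after RT-PCR and capillary separation.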

Assay [6] can be described thus: ATG_E_Box_CIS: Attagene CIS-FACTORIAL HepG2 Assay for human Enhancer Box (E-box) (AID 2282936). The settings on record: HepG2 E-box cis-reporter transcription, actives raise or lower the signal. An outline of the steps: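 Measured 24 h post-dosing in HepG2 cells transfected with multiple cis-regulated reporter units, signal being reporter mRNA induction detected by fluorescent RT-PCR with capillary electrophoresis; gain or loss fitted against DMSO.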

A short description of assay [7]: ATG_M_61_CIS: Attagene CIS-FACTORIAL HepG2 Assay for M61 Transcription Factor (Internal Marker) (AID 2282937). The settings on record: HepG2 Attagene CIS-FACTORIAL M61 internal marker reporter; actives raise or lower the signal. An outline of the steps:
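Readout: fluorescent reporter mRNA fragments resolved by capillary electrophoresis after RT-PCR. Transiently transfected human HepG2 cells carried MRTU constructs reporting endogenous TF activity; 24 h chemical exposure; gain or loss of signal fitted relative to DMSO.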

Assay [8] in a line: ATG_EGR_CIS: Attagene CIS-FACTORIAL HepG2 Assay for human Early Growth Response 1 (EGR1) (AID 2282938). The settings on record: HepG2 Attagene CIS-FACTORIAL EGR reporter mRNA; actives raise or lower the signal. The gist of the method:
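Read-out: fluorescent reporter-mRNA fragments resolved by capillary electrophoresis after RT-PCR, 24 h post-dose in transiently transfected HepG2. Endogenous transcription-factor activity reported via cis-element-regulated reporter units; gain or loss fitted relative to DMSO.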

Assay [9] is described as follows: ATG_M_19_CIS: Attagene CIS-FACTORIAL HepG2 Assay for M19 Transcription Factor (Internal Marker) (AID 2282939). The settings on record: HepG2 Attagene CIS-FACTORIAL M19 internal marker reporter; actives raise or lower the signal. The gist of the method:
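Internal marker readout, fitted in both directions against DMSO, from HepG2 cells carrying transfected cis-element reporter constructs; RT-PCR and capillary electrophoresis of reporter mRNA after 24 h exposure.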

Assay [10] can be described thus: ATG_GATA_CIS: Attagene CIS-FACTORIAL HepG2 Assay for human GATA Binding Protein (AID 2282944). The settings on record: HepG2 GATA cis-element reporter, Attagene multiplex mRNA; actives raise or lower the signal. The gist of the method:
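Reporter transcripts from a GATA cis-regulated unit, among multiplexed reporters in transfected HepG2 cells, were measured by RT-PCR with capillary electrophoresis after 24 h dosing. Induction or loss scored relative to DMSO.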

The nature of assay [11]: ATG_GLI_CIS: Attagene CIS-FACTORIAL HepG2 Assay for human Zinc Finger Protein GLI1 (AID 2282945). The settings on record: HepG2, Attagene cis-factorial reporter mRNA, GLI element; actives raise or lower the signal. The gist of the method:
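HepG2 cells transiently transfected with cis-promoter multiplexed reporter units report endogenous transcription factor activity. After 24 h chemical exposure, reporter mRNA was quantified by RT-PCR, 6-FAM labelling, HpaI digestion and capillary electrophoresis, with bidirectional fitting against DMSO.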

A short description of assay [12]: TOX21_p53_BLA_p2_viability: Viability Assessment in the Tox21 HCT-116 p53 Agonism Beta-lactamase Assay, Phase 2 (AID 2283591; active = hit-call score of the fitted dose curve at least 0.9, where 1 is the maximum;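 note: compound exposure lasted 16 h at 37 °C; actives lower the ATP signal meaning cytotoxicity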). The gist of the method:
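HCT-116 p53-bla cells (4000/well) rested 5 h at 37C, then received compounds in DMSO (217-fold dilution) for 16 h at 37C, 5% CO2. After the CCF4 read, CellTiter-Glo was added; ATP luminescence was read after 30 min at room temperature.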

In assay [13] the target is Cellular tumor antigen p53 (Homo sapiens) (UniProt P04637). Briefly: TOX21_p53_BLA_p2_ratio: Tox21 HCT-116 p53 Agonism Beta-lactamase Assay, Ratio, Phase 2 (AID 2283592; active = hit-call score of the fitted dose curve at least 0.9, where 1 is the maximum). The gist of the method:
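DMSO-normalized, positive-direction endpoint derived from the 460 nm/530 nm FRET ratio in HCT116 p53 beta-lactamase reporter cells exposed 16 h at 37C and loaded with CCF4-AM for 2 h.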

Assay [14] can be described thus: TOX21_p53_BLA_p3_viability: Viability Assessment in the Tox21 HCT-116 p53 Agonism Beta-lactamase Assay, Phase 3 (AID 2283593; active = hit-call score of the fitted dose curve at least 0.9, where 1 is the maximum;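 note: cells exposed to compound for 16 h before reading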). The gist of the method:
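HCT-116 cells (4000/well) rested 5 h at 37C, then got DMSO compounds by pin tool (217-fold dilution) for 16 h at 37C, 5% CO2. After the bla read, CellTiter-Glo was added and luminescence read at 30 min, room temperature.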

Assay [15] concerns the target Cellular tumor antigen p53 (Homo sapiens) (UniProt P04637). In words: TOX21_p53_BLA_p3_ratio: Tox21 HCT-116 p53 Agonism Beta-lactamase Assay, Ratio, Phase 3 (AID 2283596; active = hit-call score of the fitted dose curve at least 0.9, where 1 is the maximum). An outline of the steps:
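Cells were seeded at 4000/well, rested 5 h at 37C, then dosed with DMSO compound solutions (217-fold dilution) for 16 h. CCF4-AM substrate was loaded for 2 h at room temperature, and the 460/530 nm emission ratio was fitted for gain of signal versus DMSO.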

Assay [16] shares this target. In words: TOX21_p53_BLA_p5_ratio: Tox21 HCT-116 p53 Agonism Beta-lactamase Assay, Ratio, Phase 5 (AID 2283599; active = hit-call score of the fitted dose curve at least 0.9, where 1 is the maximum). An outline of the steps: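 HCT-116 cells carrying a p53-inducible beta-lactamase reporter were seeded at 4000 cells/well and dosed after 5 h with compound in DMSO (217-fold dilution). After 16 h at 37C, CCF4-AM substrate was added for 2 h, and the 460/530 nm emission ratio was scored as gain-of-signal versus DMSO.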

Assay [17] in a line: TOX21_p53_BLA_p5_viability: Viability Assessment in the Tox21 HCT-116 p53 Agonism Beta-lactamase Assay, Phase 5 (AID 2283600; active = hit-call score of the fitted dose curve at least 0.9, where 1 is the maximum). An outline of the steps:
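Here cell health was gauged by ATP levels in wells holding 4000 cells, each treated 16 h with DMSO-delivered compounds at 217-fold dilution; reduced luminescence marked toxicity.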

Assay [18] concerns the target Cellular tumor antigen p53 (Homo sapiens) (UniProt P04637). Briefly: TOX21_p53_BLA_p4_ratio: Tox21 HCT-116 p53 Agonism Beta-lactamase Assay, Ratio, Phase 4 (AID 2283601; active = hit-call score of the fitted dose curve at least 0.9, where 1 is the maximum). The gist of the method: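 HCT116 cells carrying an inducible beta-lactamase reporter were plated at 4000 cells/well, rested 5 h, then exposed to compounds in DMSO (217-fold dilution) for 16 h at 37C. CCF4-AM substrate was loaded 2 h at room temperature; 460/530 nm emission ratio scored gain-of-signal versus DMSO.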

The nature of assay [19]: TOX21_p53_BLA_p4_viability: Viability Assessment in the Tox21 HCT-116 p53 Agonism Beta-lactamase Assay, Phase 4 (AID 2283597; active = hit-call score of the fitted dose curve at least 0.9, where 1 is the maximum;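 note: hits lower the luminescence signal meaning cytotoxicity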). The gist of the method:
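In this multiplexed secondary endpoint, HCT116 cells (4000 per well, compound at 5 h, 16 h treatment) received CellTiter-Glo after the beta-lactamase read. Luminescence after 30 min RT reflects ATP, and falling signal marks cytotoxicity.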

Chain of Cellular tumor antigen p53 (Homo sapiens) (P04637 whole entry, looked up): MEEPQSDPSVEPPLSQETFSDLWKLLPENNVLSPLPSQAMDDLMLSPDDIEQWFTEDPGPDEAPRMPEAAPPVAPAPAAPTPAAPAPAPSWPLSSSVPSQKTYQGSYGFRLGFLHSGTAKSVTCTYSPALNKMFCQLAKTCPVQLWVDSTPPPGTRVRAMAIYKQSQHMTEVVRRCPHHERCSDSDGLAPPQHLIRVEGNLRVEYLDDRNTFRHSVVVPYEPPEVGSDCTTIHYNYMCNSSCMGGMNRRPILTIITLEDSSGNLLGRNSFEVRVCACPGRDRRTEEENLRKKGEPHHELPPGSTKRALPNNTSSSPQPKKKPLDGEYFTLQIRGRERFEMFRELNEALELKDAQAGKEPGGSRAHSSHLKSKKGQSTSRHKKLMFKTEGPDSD
Chain of CCAAT/enhancer-binding protein beta (Homo sapiens) (P17676 whole entry, looked up): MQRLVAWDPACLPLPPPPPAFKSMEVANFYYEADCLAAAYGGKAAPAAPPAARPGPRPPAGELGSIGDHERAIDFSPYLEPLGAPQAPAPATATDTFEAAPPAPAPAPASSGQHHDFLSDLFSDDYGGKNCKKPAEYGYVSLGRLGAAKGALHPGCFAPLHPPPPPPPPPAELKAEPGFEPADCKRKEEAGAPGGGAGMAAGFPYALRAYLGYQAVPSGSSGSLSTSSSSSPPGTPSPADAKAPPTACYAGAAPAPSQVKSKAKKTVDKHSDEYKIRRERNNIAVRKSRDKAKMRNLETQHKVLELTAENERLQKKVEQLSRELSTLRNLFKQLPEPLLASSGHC
Chain of Transcription factor E2F1 (Homo sapiens) (Q01094 whole entry, looked up): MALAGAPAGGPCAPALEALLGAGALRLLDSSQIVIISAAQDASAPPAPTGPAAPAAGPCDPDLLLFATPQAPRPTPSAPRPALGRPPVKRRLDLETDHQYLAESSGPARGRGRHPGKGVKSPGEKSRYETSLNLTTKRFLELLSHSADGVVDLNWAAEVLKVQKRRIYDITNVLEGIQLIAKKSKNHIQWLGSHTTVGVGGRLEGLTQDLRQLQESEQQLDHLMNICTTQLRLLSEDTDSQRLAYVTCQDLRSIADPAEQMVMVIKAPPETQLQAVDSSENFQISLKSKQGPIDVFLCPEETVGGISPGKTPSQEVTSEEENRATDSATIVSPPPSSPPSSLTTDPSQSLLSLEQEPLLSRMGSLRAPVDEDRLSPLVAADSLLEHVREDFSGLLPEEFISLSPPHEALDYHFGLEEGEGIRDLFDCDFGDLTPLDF

In the case of `C=CC(C)(CCC=C(C)C)OC(=O)c1ccccc1` (stereo not drawn), the outcome in [1], in assay [3], in assay [4], in assay [5], in [6] and in assay [7] was inactive. For the same compound, the compound was classed as inactive in assay [8], in [9], in assay [10], in [11], in assay [12] and in assay [13]. The result in [14], in assay [15], in assay [16], in assay [17] and in assay [18] was inactive. For the same compound, the AC50 in [2] was 100 µM (active).

Regarding `CC(C)CC(=O)CC(C)C`, the outcome in assay [1], in assay [2], in assay [3], in assay [4], in assay [5] and in assay [6] was inactive. In addition, the call in assay [7], in assay [8], in assay [9], in assay [10], in assay [11] and in assay [12] was inactive. In addition, the result in [13], in [14], in assay [15], in assay [19], in assay [16] and in assay [17] was inactive. In addition, the outcome in assay [18] was inactive.

As to `CCCCCCOC(=O)CCCCCCCC(=O)OCCCCCC`, the result in assay [1], in assay [2], in assay [3], in assay [4], in assay [5] and in assay [6] was inactive. The call in [7], in assay [8], in [9], in assay [10] and in [11] was inactive.

For the compound `Cc1c(C(N)=O)cc([N+](=O)[O-])cc1[N+](=O)[O-]`, the call in [12], in [15], in assay [19], in assay [16], in assay [17] and in assay [18] was inactive.

As for `COc1cccc(OC)c1C(=O)O`, the outcome in assay [1], in assay [2], in assay [3], in assay [4], in [5] and in assay [6] was inactive. Also, the result in assay [7], in [8], in assay [9], in assay [10], in assay [11] and in assay [13] was inactive. Moreover, the result in [15], in [19], in assay [16], in assay [17] and in assay [18] was inactive.

On to `CCO[Si](OCC)(OCC)c1ccccc1`, for which the result in assay [1], in assay [2], in assay [3], in [4], in [5] and in assay [6] was inactive. In addition, the result in assay [7], in [8], in assay [9], in assay [10], in assay [11] and in assay [12] was inactive. In addition, the outcome in assay [14], in [15], in assay [16], in [17] and in [18] was inactive.
